# Source: PubChem BioAssay (Tox21)
# Active and inactive are the calls of the source. Calls come from the whole dose curve; as a rule, active = well fitted curve in the direction sought with a large enough effect in the repeat runs; inconclusive = weak or mixed curves; inactive = flat fitted curve, though single readings scatter.
# Assay: qHTS assay to test for compound auto fluorescence at 535 nm (green) in HEK293 cell free culture (AID 720682)
# Details: cell-free medium, green autofluorescence 485/535 nm, active compounds read high; series mostly up to 91.3 µM; activity change: at the top concentration
# From the text: U.S. Tox21 Program National Center for Advancing Translational Sciences [NCATS] NIH Chemical Genomics Center [NCGC] U.S. Environmental Protection Agency [EPA] National Institutes of Environmental Health Sciences [NIEHS] National Toxicology Program [NTP] U.S. Food and Drug Administration [FDA] Tox21 Assay Overview: Compound auto fluorescence often interferes with screening of the compound library against various biological targets and signaling pathways. Some of these compounds may have fluorophoric properties. Such properties may interfere with the assay outputs resulting in false positives and/or negatives. To decrease such complications and ensure the compound activities are relevant in terms of biological response, the Tox21 10K compound library was screened for auto fluorescence. From the fluorophores used as reporter signals in our screening assays, the auto fluorescence equivalencies of compounds against three fluorophores have been evaluated: Triamterene, Fluorescein and Rose Bengal sodium for blue, green and red fluorescence, respectively. The fluorescence intensities were measured using Excitation/Emission wavelengths at 405/460nm, 485/535nm and 540/590nm for blue, green and red labels, respectively. This assay includes the green fluorescence data.
# Tox21 Assay Protocol Summary: 5 uL of culture medium (DMEM containing 10% FBS) per well was dispensed into black wall/clear bottom 1536-well plates using a Multidrop Combi Dispenser (ThermoFisher Scientific, Waltham, MA). After 23 nL compound or DMSO vehicle was transferred into assay plate by a pintool work station (Kalypsys, San Diego, CA), fluorescence intensities in the assay plates were measured by an Envision (PerkinElmer, Shelton, CT) plate reader using three labels for measuring blue, green and red fluorescence at […] 460, 535 and 590nm respectively.
# % is set by controls: 0 for no effect and ±100 for the full control effect.
Structure (SMILES),activity change,outcome
O=C(Nc1cccc([N+](=O)[O-])c1)c1cc2ccccc2cc1O,-0.0236% (inactive),
O=C(Nc1ccc(Oc2ccc(Cl)cc2)c(Cl)c1)c1cc(I)cc(I)c1O,0.0762% [at 46 µM] (inactive),
O=C(Oc1cccc2cccnc12)c1ccccc1,-0.0107% [at 46 µM] (inactive),
CCN(C(=O)c1cc(C)cc(OC[C@H](C)Nc2ccncc2)c1)C(C)C,-0.0017% (inactive),
CC(C)C(C)(C)C(C)(C)C(C)(C)S,0.141% (inactive),
O=c1c(-c2ccccc2)c1-c1ccccc1,0.0122% [at 46 µM] (inactive),
Nc1c2ccccc2nc2ccccc12,,inactive
CCCCCCCCCCCCCCCC[N+](C)(C)CCN(Cc1ccc(OC)cc1)c1ncccn1,-0.0015% [at 18.6 µM] (inactive),
NNc1nc(-c2ccc([N+](=O)[O-])cc2)cs1,-0.249% (inactive),
CSc1ccc(/C=C2/C(C)=C(CC(=O)O)c3cc(F)ccc32)cc1,0.0598% [at 46 µM] (inactive),
O=C1C=CC(=O)N1c1ccc(Cc2ccc(N3C(=O)C=CC3=O)cc2)cc1,-0.0267% (inactive),
C=CC(=O)OCCn1c(=O)n(CCOC(=O)C=C)c(=O)n(CCOC(=O)C=C)c1=O,-0.0521% (inactive),
Cc1cc(O)c(Cl)c(C)c1Cl,0.0414% (inactive),
CC[C@@]1(O)C(=O)OCc2c1cc1n(c2=O)Cc2cc3c(CN(C)C)c(O)ccc3nc2-1,2.79% [at 46 µM] (inactive),
O=C(c1ccc(O)cc1O)c1ccc(O)cc1O,,inactive
On1ccccc1=S,-0.0207% (inactive),
Cc1c(C)c2c(c(C)c1OC(=O)CCC(=O)O)CC[C@@](C)(CCC[C@H](C)CCC[C@H](C)CCCC(C)C)O2,,inactive
CCCCCCCCOc1ccccc1C(=O)Nc1ccc(C(=O)OCC[N+](C)(CC)CC)cc1,-0.157% [at 46 µM] (inactive),
Cc1cccc(CN2CCN(C(c3ccccc3)c3ccc(Cl)cc3)CC2)c1 (stereo not given),-0.0053% [at 18.6 µM] (inactive),
O=C(O)c1c(Cl)cccc1Cl,-0.0107% (inactive),

Structure (SMILES),activity change,outcome
CC(C)(C)CC(C)(C)c1ccc(O)c(Cc2ccc(Cl)cc2Cl)c1,-0.102% [at 46 µM] (inactive),
NNc1nc(-c2ccc(N)cc2)cs1,-0.272% (inactive),
N=C1N=C(N)c2cc3ccccc3cc21,-0.146% (inactive),
O=C(OCC(COC(=O)c1ccccc1)(COC(=O)c1ccccc1)COC(=O)c1ccccc1)c1ccccc1,-0.0012% (inactive),
CSc1cnc(C)cn1,-0.0333% [at 203 µM] (inactive),
CCCCCCCC/C=C\CCCCCCCCOCCO,-0.0446% [at 95.7 µM] (inactive),
CCCC(c1cc(C(C)(C)C)c(O)cc1C)c1cc(C(C)(C)C)c(O)cc1C,-0.0249% [at 95.7 µM] (inactive),
CCC(C)Nc1ccc(NC(C)CC)cc1 (stereo not given),0.292% [at 95.7 µM] (inactive),
CCN1/C(=C/C=C/c2sc3ccccc3[n+]2CC)Sc2ccccc21,0.0648% [at 46 µM] (inactive),
CS(=O)(=O)CCNCc1ccc(-c2ccc3ncnc(Nc4ccc(OCc5cccc(F)c5)c(Cl)c4)c3c2)o1,-0.0342% [at 46 µM] (inactive),
CCCCCCCCCCCCCCCC(=O)OC[C@H](O)[C@H]1OC(=O)C(O)=C1O,,inactive
CN(C)C(=O)C1(N2CCCCC2)CCN(CC[C@@]2(c3ccc(Cl)c(Cl)c3)CN(C(=O)c3ccccc3)CCO2)CC1,0.0168% (inactive),
OCc1c[nH]c2ccccc12,0.544% (inactive),
CC(C)c1ccc2c(c1)CC[C@H]1[C@](C)(CN)CCC[C@]21C,-0.0405% (inactive),
CC(C)(C)c1ccc(C(=O)CCCN2CCC(OC(c3ccccc3)c3ccccc3)CC2)cc1,-0.0548% [at 46 µM] (inactive),
Cc1cc(O)c2ccccc2c1O,0.528% [at 46 µM] (inactive),
COc1cc(-c2ccc(N=C=O)c(OC)c2)ccc1N=C=O,-0.0723% [at 46 µM] (inactive),
O=C(NOCC1CC1)c1ccc(F)c(F)c1Nc1ccc(I)cc1Cl,-0.0439% [at 46 µM] (inactive),
O=Cc1cc(O)ccc1Br,0.0221% [at 95.7 µM] (inactive),
O=C(N/N=C/c1ccccc1O)c1ccncc1,0.0183% [at 46 µM] (inactive),
